This passage reports growth inhibition results from PubChem BioAssay (NCI).

Several values for one entry are separate records, joined by “and”; a condition that tells them apart may be missing. Identical values can stand only once. This is part of a sample that, as a whole, favours compounds with a hit. Of some 79,000 tested, about 15% had one in any assay. Values without a mark were called inactive. Activity calls are given as the source filed them. Rule as the data show it: active = growth inhibition above about 70%; inactive = the rest.

The nature of assay [1]: NCI Yeast Anticancer Drug Screen. Data for the rad50 strain (AID 155).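 Also: 0% = growth of vehicle-only cultures of the same strain.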 To be noted: S. cerevisiae rad50 strain growth inhibition, stronger effect = higher value. In short, it runs like this:
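Compounds were tested on a yeast strain with an engineered DNA damage repair alteration; the reported value is growth inhibition normalised to vehicle treatment.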

A short description of assay [2]: NCI Yeast Anticancer Drug Screen. Data for the sgs1 mgt1 strain (AID 161).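 Also: 0% = growth of cultures given vehicle only.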 To be noted: S. cerevisiae sgs1 mgt1 strain, stronger effect = higher value. In short, it runs like this: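 This yeast growth screen uses a strain with defined DNA-repair lesions; compound-treated growth is compared with vehicle-treated growth.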
Assay [3] in a line: NCI Yeast Anticancer Drug Screen. Data for the cln2 rad14 strain (AID 165).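 Also: 0% = growth equal to vehicle treated cultures.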 The settings on record: S. cerevisiae cln2 rad14 strain, stronger effect = higher value. In short, it runs like this:
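Strain: cln2 rad14 yeast, altered in cell cycle control and DNA damage repair. Read-out: growth inhibition vs vehicle.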

The nature of assay [4]: NCI Yeast Anticancer Drug Screen. Data for the bub3 strain (AID 167). To be noted: S. cerevisiae bub3 mutant strain, stronger effect = higher value. In short, it runs like this:
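Growth of a checkpoint-deficient yeast mutant is measured after compound exposure. Values represent inhibition relative to vehicle.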

The nature of assay [5]: NCI Yeast Anticancer Drug Screen. Data for the mlh1 rad18 strain (AID 175). The settings on record: S. cerevisiae mlh1 rad18 strain growth inhibition, stronger effect = higher value. In a few lines: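 A repair-deficient yeast strain is exposed to test compound, and growth is scored relative to vehicle-treated controls.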
The nature of assay [6]: NCI Yeast Anticancer Drug Screen. Data for the mec2-1 strain (AID 157). The settings on record: S. cerevisiae mec2-1 strain, stronger effect = higher value. In short, it runs like this:
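Compounds were applied to mec2-1 yeast cells. Their growth was then compared with that of vehicle-treated cultures to give growth inhibition.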

The mark [7] stands for this setting: at 5.0 µM (retest, dose inferred, filed as 0.5).
[8] abbreviates: at 50.0 µM (retest, dose inferred, filed as 5.0).

For the compound `c1ccc(NNc2ccc3ccccc3n2)cc1`, the growth inhibition in assay [1] (setting [7]) is 3%; in assay [1] (setting [8]), 96% (active); in assay [1] (at 50.0 µM) it was 38.6%; in assay [2] (setting [7]), -3%; in assay [2] (setting [8]), 18%; in assay [2] (at 50.0 µM), 77.2% (active). Besides, the growth inhibition is -6% in assay [3] (setting [7]); -1% in assay [3] (setting [8]); 39% in assay [3] (at 50.0 µM); 24% in assay [4] (setting [7]); 85% (active) in assay [4] (setting [8]); 77.6% (active) in assay [4] (at 50.0 µM). In addition, the growth inhibition in assay [5] (setting [7]) was 0%; in assay [5] (setting [8]), 40%; in assay [5] (at 50.0 µM), 65.8%.
Turning to `O=Cc1cc2ccccc2cc1C=O`, the growth inhibition in assay [1] (setting [7]) was 88% (active); in assay [1] (setting [8]), 96% (active); in assay [1] (at 50.0 µM) it was 86% (active); in assay [6] (setting [7]) it was 94% (active); in assay [6] (setting [8]), 97% (active); in assay [6] (at 50.0 µM), 87.3% (active). The growth inhibition is 87% (active) in assay [3] (setting [7]); 95% (active) in assay [3] (setting [8]); 88.8% (active) in assay [3] (at 50.0 µM); 94% (active) in assay [4] (setting [7]); 96% (active) in assay [4] (setting [8]); 86.5% (active) in assay [4] (at 50.0 µM). Besides, the results for the growth inhibition in assay [5] (setting [7]), in assay [5] (setting [8]) and in assay [5] (at 50.0 µM) were 93% (active), 95% (active) and 86.2% (active), respectively.
`O=C(c1ccccc1)C1C(=O)c2ccccc2C1=O`: the growth inhibition in assay [1] (at 50.0 µM) was -10.2% and -25.2% and 23.2%; in assay [6] (at 50.0 µM), 1.1% and -21.3% and 20%; in assay [2] (at 50.0 µM) it was -5.1% and 12.2% and 24.1%; in assay [3] (at 50.0 µM), -20.8% and 17.2% and 17.1%; in assay [4] (at 50.0 µM), -10.4% and -2.95% and 19.4%; in assay [5] (at 50.0 µM) it was -7.6% and -26.1% and 18.5%.
Take `O=c1[nH]c(C(F)(F)F)c(F)c(=O)[nH]1`: the growth inhibition in assay [1] (setting [7]) is 0%; in assay [1] (setting [8]) it was -2%; in assay [1] (at 50.0 µM), 69.3%; in assay [2] (setting [7]) it was 2%; in assay [2] (setting [8]), 27%; in assay [2] (at 50.0 µM), 86.7% (active). The growth inhibition was 3% in assay [3] (setting [7]); 5% in assay [3] (setting [8]); 94.1% (active) in assay [3] (at 50.0 µM); -2% in assay [4] (setting [7]); -5% in assay [4] (setting [8]); 63.1% in assay [4] (at 50.0 µM). Further, the growth inhibition in assay [5] (setting [7]) was -2%; in assay [5] (setting [8]), -3%; in assay [5] (at 50.0 µM), 95% (active).
For the compound `O=C(CC1(O)C(=O)Nc2c(Cl)cccc21)c1ccc(Cl)cc1` (stereo unspecified), the growth inhibition in assay [1] (setting [7]) is 9%; in assay [1] (setting [8]) it was 45%; in assay [1] (at 50.0 µM) it was 18.6%; in assay [6] (setting [7]), 8%; in assay [6] (setting [8]) it was 29%; in assay [6] (at 50.0 µM) it was 20.8%. Also, the growth inhibition is 17% in assay [3] (setting [7]); 71% (active) in assay [3] (setting [8]); 19.4% in assay [3] (at 50.0 µM); 10% in assay [4] (setting [7]); 72% (active) in assay [4] (setting [8]); 19.4% in assay [4] (at 50.0 µM). Further, the growth inhibition in assay [5] (setting [7]) was -7%; in assay [5] (setting [8]), 54%; in assay [5] (at 50.0 µM), 28.3%.
Turning to `O=C(C1=NNC(c2ccccc2)C1C(=O)c1ccccc1)c1ccccc1` (stereo unspecified), the growth inhibition in assay [1] (setting [7]) was -1%; in assay [1] (setting [8]), 82% (active); in assay [1] (at 50.0 µM), 74.8% (active); in assay [6] (setting [7]) it was -7%; in assay [6] (setting [8]) it was 65%; in assay [6] (at 50.0 µM), 30.6%. For the same compound, the growth inhibition was 2% in assay [2] (setting [7]); 84% (active) in assay [2] (setting [8]); 79% (active) in assay [2] (at 50.0 µM); -10% in assay [4] (setting [7]); 86% (active) in assay [4] (setting [8]); 75% (active) in assay [4] (at 50.0 µM). For the same compound, the growth inhibition in assay [5] (setting [7]) is 4%; in assay [5] (setting [8]) it was 86% (active); in assay [5] (at 50.0 µM), 81.2% (active).
As for `c1ccc(OCCCOc2ccccc2)cc1`, the growth inhibition is 4% in assay [1] (setting [7]); 2% in assay [1] (setting [8]); -4.15% in assay [1] (at 50.0 µM); 4% in assay [2] (setting [7]); 3% in assay [2] (setting [8]); 13% in assay [2] (at 50.0 µM). In addition, the growth inhibition is 3% in assay [3] (setting [7]); -9% in assay [3] (setting [8]); -5.75% in assay [3] (at 50.0 µM); 7% in assay [4] (setting [7]); 25% in assay [4] (setting [8]); 10.3% in assay [4] (at 50.0 µM). For the same compound, the growth inhibition in assay [5] (setting [7]) is 2%; in assay [5] (setting [8]) it was -1%; in assay [5] (at 50.0 µM), 61.9%.
Consider `CC1CCCC(C(c2c[nH]c3ccccc23)c2c[nH]c3ccccc23)C1=O` (stereo unspecified), for which the growth inhibition is 1% in assay [1] (setting [7]); 98% (active) in assay [1] (setting [8]); 96.8% (active) in assay [1] (at 50.0 µM); 1% in assay [6] (setting [7]); 98% (active) in assay [6] (setting [8]); 58.6% in assay [6] (at 50.0 µM). In addition, the growth inhibition in assay [3] (setting [7]) was 0%; in assay [3] (setting [8]), 98% (active); in assay [3] (at 50.0 µM), 76.3% (active); in assay [4] (setting [7]), -11%; in assay [4] (setting [8]), 96% (active); in assay [4] (at 50.0 µM) it was 46%. For the same compound, the figures for the growth inhibition in assay [5] (setting [7]), in assay [5] (setting [8]) and in assay [5] (at 50.0 µM) were -5%, 98% (active) and 97.2% (active), respectively.
For the compound `CC(C)=CCc1c2c(c(O)c3c(=O)c(-c4ccc(O)cc4O)coc13)C=CC(C)(C)O2`, the growth inhibition was -20% in assay [1] (setting [7]); 95% (active) in assay [1] (setting [8]); 83.2% (active) in assay [1] (at 50.0 µM); -11% in assay [2] (setting [7]); 95% (active) in assay [2] (setting [8]); 85.9% (active) in assay [2] (at 50.0 µM). Besides, the growth inhibition in assay [3] (setting [7]) was 15%; in assay [3] (setting [8]) it was 97% (active); in assay [3] (at 50.0 µM), 83.2% (active); in assay [4] (setting [7]), 26%; in assay [4] (setting [8]) it was 96% (active); in assay [4] (at 50.0 µM), 81.2% (active). Besides, the growth inhibition was 7% in assay [5] (setting [7]), 95% (active) in assay [5] (setting [8]) and 84.7% (active) in assay [5] (at 50.0 µM).
As to `COC(=O)c1c(C)cccc1C(=O)c1c(C)cc(C)cc1C`, the growth inhibition was -6% in assay [1] (setting [7]); 63% in assay [1] (setting [8]); 73.1% (active) in assay [1] (at 50.0 µM); 21% in assay [6] (setting [7]); 68% in assay [6] (setting [8]); 82.2% (active) in assay [6] (at 50.0 µM). Moreover, the growth inhibition in assay [3] (setting [7]) was -26%; in assay [3] (setting [8]), 45%; in assay [3] (at 50.0 µM) it was 15.2%; in assay [4] (setting [7]) it was 2%; in assay [4] (setting [8]), 56%; in assay [4] (at 50.0 µM) it was 88.2% (active). In addition, the growth inhibition was 4% in assay [5] (setting [7]), 85% (active) in assay [5] (setting [8]) and 91.8% (active) in assay [5] (at 50.0 µM).
